# Inconclusive results are not listed. Activity calls are given as the source filed them. Calls come from the whole dose curve; as a rule, active = well fitted cell-killing curve with a large enough effect in the repeat runs; inconclusive = weak or mixed curves, or effect the other way; inactive = no such curve, though single readings can be large or run the other way.
# Assay: qHTS assay to identify small molecule agonists of the vitamin D receptor (VDR) signaling pathway - cell viability counter screen (AID 743224); note: nearly all actives have a fitted effect of over 50% in size
# Settings: VDR-bla HEK293T viability, CellTiter-Glo luminescence, 16 h; series mostly up to 62.6 µM; activity change, negative = cytotoxicity: at the top concentration
# Procedure, shortened: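 VDR-bla cells, 4 h after plating, exposed to compounds for 16 h at 37C; viability then read in the same wells as CellTiter-Glo luminescence after 30 min at room temperature, following the bla FRET read.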
# % is set by controls: 0 for no effect and ±100 for the full control effect.
row,SMILES,"activity change, negative = cytotoxicity"
1,CCCCCCCCCCCBr,-0.827% (inactive)
2,O=C(O)P(=O)(O)O,8.64% (inactive)
3,CCCCCCCCCCCCCCCC/C=C/C1CC(=O)OC1=O (stereo not given),-14.8% (inactive)
4,COC(=O)c1cc(Cl)c(NC(C)=O)cc1OC,-0.238% (inactive)
5,CCN(CC)CC(=O)Oc1ccc(NC(C)=O)cc1,6.59% (inactive)
6,O=P(O)(O)C(O)(Cc1cccnc1)P(=O)(O)O,7.27% (inactive)
7,COC(=O)N/N=C/c1c[n+]([O-])c2ccccc2[n+]1[O-],-1.39% (inactive)
8,CC(=O)SCC(CC(=O)c1ccc(C)cc1)C(=O)O (stereo not given),18.1% (inactive)
9,C/C(=N\O)c1ccc(OCC(=O)N2CCCCC2)cc1,25.4% (inactive)
10,C=C(C)C(=O)OCCOC1CC2CC1C1C=CCC21 (stereo not given),22.6% [at 81.1 µM] (inactive)
11,O=C(CCBr)N1CCN(C(=O)CCBr)CC1,-1.39% (inactive)
12,CCCCCCCCC1CO1 (stereo not given),8.38% [at 81.1 µM] (inactive)
13,O=C(O)CCC(=O)Nc1ccc(S(=O)(=O)Nc2nccs2)cc1,-10.1% (inactive)
14,C/C=C(\C)C=O,7.5% [at 81.1 µM] (inactive)
15,CCOCCOCCOC(C)=O,21.7% [at 81.1 µM] (inactive)
16,CN1CCN(C(=O)C2CCCCC2)CC1,7.8% (inactive)
17,CCN(CC)CC,0.254% [at 81.1 µM] (inactive)
18,CCCCC(O)/C=C(C)/C=C/C=C/C(=O)N1CCCC1=O (stereo not given),8% (inactive)

row,SMILES,"activity change, negative = cytotoxicity"
1,CCCCCCCCCCCCCCCC(=O)OC,1.92% [at 29.1 µM] (inactive)
2,COC(=O)c1ccc(C(=O)O)cc1,9.8% (inactive)
3,Cc1cc(C)c(C)c(C)c1,0.167% (inactive)
4,CC1(C)C(=O)C(C)(C)C1=O,-1.74% (inactive)
5,CC(C)(C)OC(=O)c1ccccc1C(=O)O,0.424% (inactive)
6,Cc1ccccc1C#N,-2.37% (inactive)
7,O=C(O)Cc1c(Cl)ccc(Cl)c1Cl,-6.4% (inactive)
8,C[C@H]1COc2c(C3(N)CC3)c(F)cc3c(=O)c(C(=O)O)cn1c23,0.434% (inactive)
9,Cc1ccccc1OCC(=O)O,-8.87% (inactive)
10,C[C@@H]1CC[C@@]2(OC1)O[C@H]1C[C@H]3[C@@H]4CC[C@H]5C[C@@H](O)CC[C@]5(C)[C@H]4CC(=O)[C@]3(C)[C@H]1[C@@H]2C,4.49% [at 5.95 µM] (inactive)
11,CC(C)C(=O)Nc1cccc(C2CN3CCSC3=N2)c1 (stereo not given),2.29% (inactive)
12,COC(=O)c1ccc(NC(C)=O)cc1OC,0.11% (inactive)
13,CN(C)c1cc(NC(=O)CNC(C)(C)C)c(O)c2c1C[C@H]1C[C@H]3[C@H](N(C)C)C(=O)C(C(N)=O)=C(O)[C@@]3(O)C(=O)C1=C2O,0.5% (inactive)
14,OCCC(F)(F)C(F)(F)C(F)(F)C(F)(F)C(F)(F)C(F)(F)F,16.4% (inactive)
15,CCCCc1ccc(Cl)cc1,8.86% (inactive)
16,CC(=O)SC[C@@H](C)C(=O)N1CCC[C@H]1C(=O)N[C@@H](Cc1ccccc1)C(=O)O,14% (inactive)
17,CC1(C)CC(N)CC(C)(C)N1,0.534% (inactive)
